Source: PubChem BioAssay (several laboratories)
SENP8 block-1: SENP8 protease inhibitors, primary screen, biochemical, luminescence; purified SENP8, Z-RLRGG-aminoluciferin cleavage; inhibition, % at 10 µM; 330,000 compounds, 1.2% hits; in the data active = inhibition above about 50%
SENP6 block: SENP6 protease inhibitors, primary screen, biochemical, luminescence, uHTS. inhibition, % at 10 µM. AID 2599, 2010. 330,000 compounds, 1.8% hits. Recombinant SENP6 catalytic domain, aminoluciferin luminescence. Sentrin-specific protease 6 (Homo sapiens), Q9GZR1;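 active = inhibition above about 50% at the single tested dose, limit read from the data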;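 also: plate controls were DMSO wells with enzyme for no effect and DMSO wells lacking enzyme for full effect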
Target sequence (Q9GZR1 628-1112 limits assumed): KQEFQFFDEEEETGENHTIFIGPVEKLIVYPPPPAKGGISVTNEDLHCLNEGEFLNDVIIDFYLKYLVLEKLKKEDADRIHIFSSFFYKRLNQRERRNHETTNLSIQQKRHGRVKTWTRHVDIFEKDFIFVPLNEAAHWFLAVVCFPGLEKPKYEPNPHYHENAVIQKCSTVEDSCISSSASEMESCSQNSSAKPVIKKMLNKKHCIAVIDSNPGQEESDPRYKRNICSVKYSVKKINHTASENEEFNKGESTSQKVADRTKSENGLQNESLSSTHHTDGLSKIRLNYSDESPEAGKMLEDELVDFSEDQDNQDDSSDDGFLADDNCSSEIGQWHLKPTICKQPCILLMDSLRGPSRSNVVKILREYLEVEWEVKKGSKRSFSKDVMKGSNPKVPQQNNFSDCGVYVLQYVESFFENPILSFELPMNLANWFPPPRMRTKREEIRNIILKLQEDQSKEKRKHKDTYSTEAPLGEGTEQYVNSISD
SENP8 block-2: human SENP8 protease inhibitors, primary screen, biochemical, fluorescence, Nedd8 protein substrate, uHTS | Sentrin-specific protease 8 (Homo sapiens), Q96LD8 | recombinant SENP8 | inhibition, % at 20 µM | 360,000 compounds, 0.64% hits; in the data active = inhibition mostly above about 40%, no sharp cut-off; inactive = mostly below about 27%
HSP90 inh: HSP90 inhibitors, primary screen, cell lysate, luminescence. AID 1789, 2009. Heat shock protein HSP 90 (rabbit reticulocyte lysate; luciferase refolding). inhibition, % at 5.6 µM. Rabbit reticulocyte lysate, luciferase refolding luminescence, 3 h. 290,000 compounds, 0.91% hits;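 active = inhibition above the screen-wide mean plus 3 SD, computed separately per campaign, cut at about 16% in these data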;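 also: 0% = DMSO wells and 100% = 60 µM geldanamycin wells; inhibitors lower the luminescence because luciferase stays unfolded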
SENP7 inh: SENP7 protease inhibitors, primary screen, biochemical, luminescence, uHTS. Sentrin-specific protease 7 (Homo sapiens), Q9BQF6. recombinant SENP7, Z-RLRGG-aminoluciferin luminescence, 40 min. inhibition, % at 5 µM. 330,000 compounds, 1.5% hits. AID 434973, 2010;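 active = inhibition above about 50% at the single test dose, limit read from the data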;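 also: plate controls were DMSO with enzyme for no effect and no enzyme buffer wells for full effect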
SENP8 conf: SENP8 protease inhibitors, retest, confirmation, biochemical, luminescence, single concentration; AID 488912, 2010; shares compounds with SENP7 inh; 6,200 compounds, 40% hits; Recombinant SENP8, Z-RLRGG-aminoluciferin luminescence, 60 min; inhibition, % at 12.5 µM;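 active = mean inhibition across replicates above about 50%, limit read from the data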
SENP6 conf: SENP6 protease inhibitors, confirmation, biochemical, luminescence, single concentration; shares compounds with SENP7 inh; 6,200 compounds, 58% hits; inhibition, % at 12.5 µM; recombinant SENP6, Z-RLRGG-aminoluciferin luminescence
SENP7 conf: SENP7 protease inhibitors, retest, confirmation, biochemical, luminescence, single concentration. recombinant SENP7, Z-RLRGG-aminoluciferin luminescence, 40 min. shares compounds with SENP7 inh. AID 488917, 2010. inhibition, % at 12.5 µM. 6,200 compounds, 69% hits
Casp3 select: caspase-3 protease inhibitors, confirmation, selectivity assay for SENP inhibitor project, biochemical, single concentration; 6,200 compounds, 60% hits; purified caspase-3, Z-DEVD-aminoluciferin luminescence, 60 min; inhibition, % at 12.5 µM; AID 488918, 2010; shares compounds with SENP7 inh;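 active = mean inhibition above about 50%, limit read from the data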;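 also: plate controls were enzyme with DMSO for no effect and wells without caspase-3 for full effect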
SENP luc ctr: counter-screen for SENP inhibitors: luminescence interference | 6,200 compounds, 39% hits | Pre-incubated SENP8/Z-RLRGG-aminoluciferin, luciferase luminescence interference | shares compounds with SENP7 inh | AID 488919 | inhibition, % at 12.5 µM;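 active = mean inhibition above about 50% when retested at one dose, limit read from the data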;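 also: plate controls were DMSO wells with completed reaction for no effect and substrate without enzyme for full effect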
An asterisk follows results filed as active; . = not tested or not shown. Sampled rows, rich in hits. Any-hit rate of the full collection: about 2.8%.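 The calls were made as follows, unless noted: active = mean inhibition above about 50% in the one-dose retest (limit read from the data); inactive = the rest.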

SMILES	SENP8 block-1	SENP6 block	SENP8 block-2	HSP90 inh	SENP7 inh	SENP8 conf	SENP6 conf	SENP7 conf	Casp3 select	SENP luc ctr
Cc1ccc2nc(NC(=O)c3ccccc3F)sc2c1	81*	86*	-34	8	91*	22	76*	50*	64*	7
O=C(Oc1cccc(-c2cnc3ccccc3n2)c1)c1ccco1	59*	60*	-17	2	52*	18	45	76*	61*	13
Cc1ccccc1OCCNc1cc(N2CC(C)NC(C)C2)ccc1[N+](=O)[O-] (stereo not given)	-7	-22	25	3	-4	.	.	.	.	.
O=C(N/N=C\c1cc(Br)cs1)c1ccncc1	-5	-19	8	2	-4	.	.	.	.	.
CCS(=O)(=O)c1ccc(S(=O)(=O)CC)s1	2	-3	10	1	3	.	.	.	.	.
COCC(C)N1C(=O)Cc2c1nc(N)c1c(N)nc(N3CCN(c4ccccc4F)CC3)c(C#N)c21 (stereo not given)	26	75*	-394	-3	24	-9	-3	-4	-2	-5
Cc1cc(C(=O)N/N=C/C(Cl)=C/c2ccccc2)c(C)o1	28	49	21	-3	53*	36	36	75*	42	40
CC(C)S(=O)(=O)c1csc(C(=O)Nc2ccc(F)cc2)c1N	92*	98*	-121	5	98*	96*	97*	102*	97*	87*
CSc1ccccc1C(=O)Nc1ncc(C)s1	-6	5	-21	5	5	.	.	.	.	.
Cc1ccc(NC(=O)CCC(=O)c2cccs2)nc1	0	-7	-18	.	-5	.	.	.	.	.
N/C(=N\OC(=O)COc1ccc(Br)cc1Cl)c1ccccn1	86*	96*	20	14	97*	89*	87*	97*	82*	89*
COc1ccc2c(c1)C(C)=CC(C)(C)N2C(=O)C(C)N1C(=O)c2ccccc2C1=O (stereo not given)	1	-10	18	-2	6	.	.	.	.	.
CCc1sc(C(=O)Nc2cccnc2)cc1Br	60*	84*	14	-1	79*	0	67*	91*	64*	72*
Cc1c(NC(=O)c2cccs2)cccc1NC(=O)c1cccs1	-4	-3	-5	-4	14	.	.	.	.	.
COc1cc(N/N=C/c2ccccc2O)ncn1	1	74*	-19	4	71*	63*	63*	89*	75*	59*
CN(C)c1ccc(/C=C2\CCCCC2=O)cc1	48	62*	-24	4	63*	46	62*	81*	60*	29
CSc1nccc(N/N=C/c2ccccc2)n1	53*	64*	11	1	74*	43	45	81*	69*	3
COc1ccc(/C=N/NC(=O)c2sccc2C)c2ccccc12	-21	-10	-323	.	0	.	.	.	.	.
O=C(Nc1ccccc1)c1ccc2c(c1)OCCO2	77*	93*	29	5	85*	-23	77*	97*	92*	84*
Cc1ccc(/C(N)=N/OC(=O)c2cccs2)cc1	68*	73*	9	1	67*	58*	65*	91*	73*	60*
C=CCOc1c(CNc2ccc(S(N)(=O)=O)cc2)cccc1OC	4	20	-7	-5	6	.	.	.	.	.
CCOC(=O)N1CCN(C(=O)C[C@@H]2C[C@@]3(C(=O)OCC)CCCC=C3N(CCC3=CCCCC3)C2=O)CC1	.	.	32	.	.	.	.	.	.	.
COc1ccc(CC2S/C(=C(\C#N)C(=O)NCc3ccco3)N(c3ccc(C)cc3)C2=O)cc1 (stereo not given)	-4	-19	-4	-2	-3	.	.	.	.	.
O=C1c2ccccc2C(=O)N1CCCCN(C(=O)c1ccco1)c1ccc(Cl)cc1	-1	5	16	6	3	.	.	.	.	.
O=C(N/N=C\c1ccc([N+](=O)[O-])s1)c1cncc(Br)c1	9	70*	37	5	15	0	19	-7	4	4
SMILES	SENP8 block-1	SENP6 block	SENP8 block-2	HSP90 inh	SENP7 inh	SENP8 conf	SENP6 conf	SENP7 conf	Casp3 select	SENP luc ctr
CCOC(=O)c1sc(=NC(=O)c2ccccc2Br)n(C)c1C	-11	-16	-69	0	8	.	.	.	.	.
Cc1ccccc1NC(=S)NC12CN3CN(CN(C3)C1)C2	-5	-16	8	4	-3	.	.	.	.	.
O=C(Nc1ccon1)c1ccc(N2CCCCC2)c([N+](=O)[O-])c1	-3	13	21	-4	3	.	.	.	.	.
C=CCn1cc(F)c(=O)n(CC=C)c1=O	0	17	-1	2	0	.	.	.	.	.
COCC(C)NC(=O)/C=C/c1ccc(OC)cc1 (stereo not given)	-18	-39	10	1	-9	.	.	.	.	.
CC(C)Cc1csc(NC(=O)c2ccccc2Cl)c1C(=O)O	9	8	11	-5	5	.	.	.	.	.
CC(C)(C)NC(=S)Nc1ccc(Nc2ccccc2)cc1	18	32	9	1	50*	-3	2	7	2	4
CCOc1ccccc1NC(=O)CN1CCC(C(=O)c2ccc(F)cc2)CC1	4	-2	14	3	10	.	.	.	.	.
Cc1ccc(/C=N/c2sc3c(c2C#N)CCCCC3)o1	87*	97*	23	0	0	94*	95*	100*	69*	77*
Cc1ccc(Cn2ccc(-c3cnc(-c4ccccc4)s3)n2)cc1	6	51*	-416	-2	33	18	36	42	18	21
Cc1ccc(C(=O)Nc2ccc3ccccc3n2)cc1	80*	86*	11	7	86*	88*	88*	97*	82*	77*
O=c1c2ccccc2nc(-c2ccco2)n1-c1nc2ccccc2s1	-1	-4	-4	3	-5	.	.	.	.	.
COc1ccc(N2CC(C(=O)N3CCN(Cc4ccc5c(c4)OCO5)CC3)CC2=O)cc1 (stereo not given)	5	6	-1	4	11	.	.	.	.	.
